± gives the standard deviation of the averaged measurements. In all, about 33,000 sequences were measured (“E-score (dimensionless, -0.5 to 0.5)”: median about -0.049, highest 2% from about 0.37 on). Many of the other results were omitted from the sample, so the highest values are more common in it than they were.
These sequences were tested on T1, PmTbr T-box DNA-binding domain (GST fusion) (assay: PBM E-score of 8-mer (E-score (dimensionless, -0.5 to 0.5)); Tbr is Tbrain of the sea star Patiria miniata (Pm) or the sea urchin Strongylocentrotus purpuratus (Sp); higher = stronger binding preference). Conditions: the construct has about 5 more residues each side.
T1 sequence: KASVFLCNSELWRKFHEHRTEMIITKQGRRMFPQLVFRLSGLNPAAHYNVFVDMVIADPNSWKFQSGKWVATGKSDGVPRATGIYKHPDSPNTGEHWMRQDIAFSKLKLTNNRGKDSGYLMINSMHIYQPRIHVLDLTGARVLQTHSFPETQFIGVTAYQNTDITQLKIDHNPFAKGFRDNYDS
Description: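 Universal protein-binding microarray (Agilent AMADID 016060, 60-bp probes with a 35-bp variable region) incubated with 200 nM GST-fused Patiria miniata Tbr T-box DNA-binding domain (residues 272-466) in PBS pH 7.5. Scored for every ungapped 8-mer (given with its reverse complement) by the Universal PBM Analysis Suite as E-score (modified Wilcoxon-Mann-Whitney enrichment, range -0.5 to 0.5; >0.45 counts as bound) and Z-score of median probe intensity. Two replicate arrays (datasets 1 and 2).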
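Also: 200 nM protein in PBS on universal arrays averaged over duplicate arrays.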

Point of comparison: CCCCTACG, “PBM E-score of 8-mer” value -0.0948 ± 0.0047. Against it:
- CAGTGGTA — within error, -0.0733 ± 0.022
- CGCAGCCA — within error, 0.00214 ± 0.11
- AAGCGCCC — higher, -0.0238 ± 0.0037
- CACCGTCC — higher, 0.0123 ± 0.0021
- CGTATTCC — lower, -0.23 ± 0.036
- ATGCGAGA — higher, 0.144 ± 0.02
- CTGCGAGA — higher, 0.212 ± 0.035
- GTGCGAGA — higher, 0.43391 ± 0.00018
- GAGGGTGC — higher, 0.389 ± 0.018
- AAAGGTAT — within error, -0.0701 ± 0.061
- AAGGGTGG — higher, 0.1889 ± 0.001
- AAGGGTGA — higher, 0.19 ± 0.0034
- AAAGGTAC — lower, -0.152 ± 0.021
- GAGGGTGA — higher, 0.279 ± 0.005
- AAAGGTGC — higher, 0.422 ± 0.015
- AAAGGTGT — higher, 0.478 ± 0.0057
- AAGGGTGT — higher, 0.399 ± 0.018
- AAAGGTGG — higher, 0.234 ± 0.084
- CAGGGTGC — higher, 0.271 ± 0.036
- AAAGGTCC — higher, 0.011 ± 0.046
- AATAAGGT — within error, 0.0297 ± 0.12
- CACTATAC — higher, 0.132 ± 0.073
- ACGTCACA — higher, 0.258 ± 0.021
- GGGCCTAA — lower, -0.148 ± 0.024
- CGAGAACA — higher, 0.2 ± 0.0064
- AAAGGTGA — higher, 0.398 ± 0.025
- AAAGGTCA — lower, -0.303 ± 0.043
- AAAGGTAA — lower, -0.21 ± 0.041
- CAAGTGGG — higher, 0.211 ± 0.016
- CAAGTGTA — higher, 0.178 ± 0.035
- AAAGTGCG — higher, 0.315 ± 0.013
- CCAGTGTC — higher, 0.0539 ± 0.05
- CAAGTGGC — higher, 0.268 ± 0.028
- CAAGTGTC — higher, 0.38 ± 0.031
- CAAGTGTG — higher, 0.433 ± 0.0066
- GAAGTGCC — higher, 0.263 ± 0.019
- CAAGTGCG — higher, 0.389 ± 0.015
- GAAGTGTC — higher, 0.454 ± 0.0065
- CAAGTGCC — higher, 0.284 ± 0.029
- GAAGTGTA — higher, 0.293 ± 0.028
- ATTTAAGC — lower, -0.191 ± 0.065
- ACATATCC — within error, -0.0724 ± 0.065
- ACAGCTCA — higher, 0.237 ± 0.0098
- TAACACAA — higher, 0.313 ± 0.0094
- CTTCAATC — higher, 0.0436 ± 0.043
- ACCGACAA — higher, -0.0367 ± 0.05
- GCCGACCC — lower, -0.256 ± 0.038
- CCCGACAA — higher, 0.208 ± 0.044
- GCCGACAA — higher, 0.116 ± 0.04
- GCCGACAC — higher, 0.382 ± 0.03
- CCCGACAC — higher, 0.388 ± 0.012
- CCCGACAG — higher, 0.11 ± 0.0062
- ACCGACAT — higher, 0.0334 ± 0.031
- ACCGACAC — higher, 0.391 ± 0.02
- CGGTGGGC — within error, -0.131 ± 0.04
- ATCCCAAG — lower, -0.275 ± 0.07
- CGTACTTA — within error, -0.115 ± 0.042
- TGGCTACA — lower, -0.117 ± 0.0015
- GATGTTGC — within error, -0.0903 ± 0.014
- CCCAAAAC — higher, 0.0141 ± 0.0023
- AACCTACG — lower, -0.21 ± 0.0028
- TACCTACA — lower, -0.2971 ± 0.00036
- CACCTACC — higher, 0.413 ± 0.015
- AACCTACC — within error, -0.0696 ± 0.071
- GACCTACC — lower, -0.153 ± 0.0062
- GACCTACA — lower, -0.125 ± 0.019
- CACCTACG — higher, 0.412 ± 0.0089
- CACCTACA — higher, 0.407 ± 0.013
- CGGAAGGA — lower, -0.209 ± 0.012
- CTGCCACA — higher, 0.226 ± 0.014
- GCAAAGGA — lower, -0.229 ± 0.021
- CTTCTCGC — higher, 0.229 ± 0.027
- ACCTGGGG — higher, 0.0226 ± 0.0096
- AGTCGAGG — within error, 0.0125 ± 0.11
- CGTACTGA — within error, -0.105 ± 0.017
- AATCTAAA — higher, -0.0399 ± 0.05
- AGCATCCC — within error, -0.136 ± 0.039
- CACTGTGG — within error, -0.16 ± 0.098
- CTATTATC — within error, -0.101 ± 0.018
- AAGTGCCA — higher, 0.41 ± 0.0065
- ATGTGCTC — lower, -0.297 ± 0.012
- ACGTGCTA — higher, 0.417 ± 0.019
- GAGTGCCA — higher, 0.242 ± 0.0057
- ATGTGCTA — higher, 0.396 ± 0.0083
- ATGTGCCG — higher, 0.0963 ± 0.036
- CTGTGCTA — higher, 0.0225 ± 0.0027
- AAGTGCCC — lower, -0.143 ± 0.0036
- CCGTGCTA — higher, 0.263 ± 0.0013
- ATGTGCCA — higher, 0.375 ± 0.0048
- GCGTGCTA — higher, 0.261 ± 0.0046
- ATGTGCCC — within error, -0.0261 ± 0.068
- ATGACCTC — within error, -0.0665 ± 0.086
- CAGCGATA — higher, 0.0152 ± 0.0054
- ACAAGAGG — within error, -0.108 ± 0.048
- CATACAGG — lower, -0.17 ± 0.0088
- CCACTCCG — higher, -0.01631 ± 0.00014
- GATTAGAC — higher, -0.0447 ± 0.044
- GCCTCTGA — higher, 0.0009 ± 0.067
- ACTTAAAG — higher, 0.0623 ± 0.041
- AAGTGCTA — higher, 0.448 ± 0.016
- AAGTGCTC — higher, 0.0187 ± 0.018
- AAGTGCTG — higher, 0.283 ± 0.0071
- CCCTTAAG — higher, -0.00471 ± 0.02
- CGTGCAGC — higher, 0.0118 ± 0.029
- CATCGCAC — higher, 0.373 ± 0.023
- CATCGCAA — higher, 0.0368 ± 0.039
- GATCGCGC — higher, 0.289 ± 0.018
- GATCGCAA — higher, 0.244 ± 0.013
- CATCGCAG — higher, 0.0526 ± 0.063
- AATCGCAC — higher, 0.381 ± 0.0051
- AATCGCAG — higher, 0.0445 ± 0.062
- AATCGCAT — higher, 0.0479 ± 0.038
- GATCGCAC — higher, 0.42 ± 0.018
- ACGAATGG — higher, 0.0417 ± 0.027
- GAATGGGA — lower, -0.214 ± 0.011
- GCCATGTA — within error, -0.101 ± 0.045
- ACCACTCC — higher, 0.0476 ± 0.03
- GCTTGCGA — higher, 0.105 ± 0.024
- ACTTGCGA — higher, 0.386 ± 0.006
- AGTTGCGG — higher, 0.0771 ± 0.12
- AGTTGCGA — higher, 0.412 ± 0.0052
- AGTTGCGC — higher, 0.0703 ± 0.035
- CCTTGCGA — higher, 0.243 ± 0.012
- CGGGTCAC — higher, 0.113 ± 0.024
- CAGAGGTC — higher, -0.0549 ± 0.0023
- ACAGTAAC — higher, 0.186 ± 0.054
- GCTTAAGC — lower, -0.292 ± 0.0039
- AGGCCCCC — lower, -0.332 ± 0.014
- AAACGGCA — higher, 0.0707 ± 0.068
- GGCTTCAA — lower, -0.121 ± 0.014
- AATTCGAC — higher, -0.0254 ± 0.029
- CCATCACG — higher, 0.033 ± 0.018
- CGGTGGGA — higher, -0.0368 ± 0.0018
- AGGTGGTC — higher, -0.0579 ± 0.012
- AGGTGGAG — higher, 0.141 ± 0.0032
- AGGTGGGC — within error, -0.0782 ± 0.065
- AGGTGGGA — higher, 0.418 ± 0.01
- GGGTGGTA — higher, 0.121 ± 0.07
- CGGTGGTA — higher, -0.00583 ± 0.042
- AGGTGGTG — higher, 0.385 ± 0.042
- AGGTGGTA — higher, 0.415 ± 0.0043
- ATTCAGAG — lower, -0.13 ± 0.0013
- CGACTTGC — higher, 0.161 ± 0.025
- CCATCTCG — within error, -0.0242 ± 0.099
- GCTTGCCC — lower, -0.245 ± 0.0072
- TCCATCGA — within error, -0.121 ± 0.022
- ATAACGCC — higher, 0.237 ± 0.023
- ATTGCACG — higher, 0.152 ± 0.033
- GGGTGGCA — higher, 0.322 ± 0.024
- AGGTGGCG — higher, 0.412 ± 0.023
- AGGTGGCA — higher, 0.436 ± 0.0087
- CGGTGGCA — higher, 0.147 ± 0.031
- AGGTGGCC — higher, 0.0319 ± 0.077
- AAGTGGCG — higher, 0.3473 ± 0.0029
- AAGTTGGA — higher, -0.0116 ± 0.045
- AGAAGTCC — higher, 0.0869 ± 0.022
- GTAGCCCA — lower, -0.311 ± 0.012
- ACACATCT — higher, 0.325 ± 0.019
- GCACATCC — higher, 0.136 ± 0.038
- ACACATCC — higher, 0.3871 ± 0.0015
- ACACATCA — higher, 0.299 ± 0.017
- ACACATCG — higher, 0.382 ± 0.017
- CCACATCC — within error, -0.102 ± 0.032
- ACTTCTCC — higher, -0.0311 ± 0.0014
- GGAGGCTA — lower, -0.209 ± 0.016
- ATAGGCAT — lower, -0.337 ± 0.021
- CAAAGGTA — within error, -0.133 ± 0.035
- CAAAGGTG — higher, 0.436 ± 0.018
- CAAAGGTC — within error, -0.13 ± 0.039
- AAAAGGTG — higher, 0.442 ± 0.012
- AAAAGGTT — higher, -0.0316 ± 0.041
- AAAAGGTC — within error, -0.0764 ± 0.033

Reference: the supplement of paper PMC4166925
